Measured values taken from PubChem BioAssay (NCATS).
Unmarked numbers belong to inactive results. Calls follow the shape of the dose curve; as a rule, active = well fitted inhibition curve with a large enough effect; inconclusive = small, poorly fitted or top-dose-only effect; inactive = flat fitted curve, though single readings scatter.

The compounds below were run against DNA polymerase III PolC-type (Bacillus subtilis (strain 168)) (UniProt P13267) (assay: qHTS Validation Assay for the Inhibitors of DNA Replication in Gram-Positive Bacteria (AID 485295;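 also: reconstituted holoenzyme with PolC plus beta clamp SSB and primase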)). Conditions: Gram-positive bacterial DNA replication assay; series mostly up to 57.1 µM; activity change, negative = inhibition: at the top concentration.
DNA polymerase III PolC-type (Bacillus subtilis (strain 168)), sequence (P13267 whole entry, looked up): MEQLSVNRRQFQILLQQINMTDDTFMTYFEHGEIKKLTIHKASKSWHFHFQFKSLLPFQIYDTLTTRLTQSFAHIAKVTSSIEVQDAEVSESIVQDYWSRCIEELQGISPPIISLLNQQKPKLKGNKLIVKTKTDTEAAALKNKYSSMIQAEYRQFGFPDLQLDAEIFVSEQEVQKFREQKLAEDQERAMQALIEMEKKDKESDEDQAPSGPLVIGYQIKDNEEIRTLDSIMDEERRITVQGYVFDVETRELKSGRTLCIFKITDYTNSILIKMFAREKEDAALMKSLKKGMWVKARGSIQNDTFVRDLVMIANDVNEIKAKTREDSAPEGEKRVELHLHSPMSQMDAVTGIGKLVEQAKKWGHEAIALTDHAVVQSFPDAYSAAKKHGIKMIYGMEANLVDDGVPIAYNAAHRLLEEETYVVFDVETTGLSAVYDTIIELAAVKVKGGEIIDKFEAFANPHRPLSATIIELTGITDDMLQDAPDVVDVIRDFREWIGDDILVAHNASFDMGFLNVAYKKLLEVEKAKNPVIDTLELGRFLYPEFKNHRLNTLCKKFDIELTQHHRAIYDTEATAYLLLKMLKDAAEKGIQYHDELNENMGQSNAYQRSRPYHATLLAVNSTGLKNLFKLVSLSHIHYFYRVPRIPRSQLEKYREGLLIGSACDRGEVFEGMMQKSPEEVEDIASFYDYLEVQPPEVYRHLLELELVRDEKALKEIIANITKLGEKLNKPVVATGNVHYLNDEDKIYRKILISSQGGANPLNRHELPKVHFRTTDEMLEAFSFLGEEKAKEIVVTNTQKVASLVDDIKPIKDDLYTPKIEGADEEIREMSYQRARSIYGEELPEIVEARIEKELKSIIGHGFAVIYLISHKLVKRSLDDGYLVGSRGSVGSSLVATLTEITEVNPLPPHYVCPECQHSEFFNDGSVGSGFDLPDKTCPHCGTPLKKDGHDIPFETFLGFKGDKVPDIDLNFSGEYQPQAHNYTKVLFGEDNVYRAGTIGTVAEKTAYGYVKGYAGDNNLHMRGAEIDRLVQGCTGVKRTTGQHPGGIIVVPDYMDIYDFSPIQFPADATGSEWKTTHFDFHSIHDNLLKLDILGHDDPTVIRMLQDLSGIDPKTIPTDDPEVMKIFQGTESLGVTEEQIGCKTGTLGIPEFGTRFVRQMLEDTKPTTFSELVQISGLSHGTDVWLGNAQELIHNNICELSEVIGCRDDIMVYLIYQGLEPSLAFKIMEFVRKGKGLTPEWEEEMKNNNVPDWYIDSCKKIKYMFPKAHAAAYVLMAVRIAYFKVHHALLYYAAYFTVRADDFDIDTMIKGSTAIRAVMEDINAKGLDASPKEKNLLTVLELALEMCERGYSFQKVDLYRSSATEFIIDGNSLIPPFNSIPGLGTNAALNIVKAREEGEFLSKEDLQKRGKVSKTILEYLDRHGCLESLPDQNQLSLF
Experimental: B Subtilis DNA polymerase III holoenzyme complex was assayed for DNA production by fluorescent detection of the double-stranded DNA product with PicoGreen dye. The holoenzyme complex was reconstituted from the following purified protein components: DNA Polymerase III, beta subunit processivity factor, SSB single-stranded DNA binding protein, and Primase. Single-stranded, circular M13Gori was used as a substrate with dNTPs and NTPs also supplied to the substrate reagent. Compounds from the NCGC collection were incubated with the holoenzyme mixture for […] at room temperature to allow binding to occur, and then the reaction was started by the addition of substrate. After 30 min incubation at room temperature, PicoGreen solution containing EDTA was added to stop the reaction and to visualize the double-stranded DNA produced. Reaction progress was measured in a ViewLux CCD imager in fluorescence intensity mode by using 480 nm excitation and 540 nm emission filter set.
1. Thaw screening compounds.
2. Label assay plates. Prepare pipette tips, reagent reservoirs, buffers and controls.
1. Thaw Enzymes, DNA template, Nucleotides and PicoGreen dye concentrate. Thawed enzymes are stable on ice for ~1
week. Other thawed components are stable indefinitely.
2. Prepare sufficient quantities of Enzyme, Substrate and PicoGreen Quench mixes (according to Table II). For the number of
compound plates being screened.
3. Ensure that the tip wash station reservoirs have clean water and turn on recirculating chiller so that the chilled deck position
1. Load 2 uL of EDTA controls (250 mM, Background, 100 % inhibition) and 2 uL of DMSO controls (Negative control, 0%
inhibition) in the screening plates (flat-bottomed black 384-well polypropylene, Greiner Bio-one).
2. Place Enzyme mix reservoir on the chiller position of the liquid handler deck. Make sure that chiller will maintain
temperature of Enzyme mix at 4degC. Substrate mix and PicoGreen Quench can be stored at room temp.
3. Program liquid handling robotics to dispense 18 uL of Enzyme mix into assay plates. Wash tips.
4. Aspirate and dispense 2 uL of compound from compound plates, mix and Incubate at room temperature for 10 minutes.
5. Aspirate 5 ul of Substrate mix, dispense into assay plates and mix by pipetting. Wash tips.
6. Incubate at room temperature (21 +/- 1 deg C) for 20 minutes.
7. Quench reactions by addition of 25 uL PicoGreen Quench mix and mix by pipetting (using HTS robotics or bulk reagent
dispenser such as a Multidrop or uFill). Keep plates in the dark or stacked until ready to read fluorescence.
8. Read fluorescence intensity of plates on plate reader using "Fluorescein (Ex 485 nm/ Em 535 nm, 0.1s)" setting.
With C=CCN1CCc2cc(O)c(O)cc2C(c2ccccc2)C1 (stereo not given) the “activity change, negative = inhibition” value was 4.08%. O=c1oc(Cl)c(Cl)c2ccccc12 was tested, and the “activity change, negative = inhibition” value was 3.42%. With O=c1[nH]c2ccccc2c2ccccc12 the “activity change, negative = inhibition” value was 7.66%. With COc1ccc2c(c1)c(CC(=O)O)c(C)n2Cc1ccc(Cl)cc1 the “activity change, negative = inhibition” value was -4.86%. C[C@]12C=CC(=O)C=C1CC[C@@H]1C2=CC[C@]2(C)[C@@H](C(=O)CN3CCN(c4cc(N5CCCC5)nc(N5CCCC5)n4)CC3)CC[C@@H]12 was tested, and the “activity change, negative = inhibition” value was -2.6%. For CC(C)(CO)Cc1cc(C(C)(C)C)c(O)c(C(C)(C)C)c1, the “activity change, negative = inhibition” value was -8.05%. With CN1CCN(c2nc3cc(C(F)(F)F)ccc3n3cccc23)CC1 the “activity change, negative = inhibition” value was -2.66%. [Li+] was tested, and the “activity change, negative = inhibition” value was 5.02%. In the case of CC(=O)SC1CC2=CC(=O)CC[C@]2(C)C2CC[C@@]3(C)C(CC[C@@]34CCC(=O)O4)C12 (stereo not given in full), the “activity change, negative = inhibition” value is reported as 4.91%. For CCSC(=N)N, the “activity change, negative = inhibition” value was -4.61%. CCCCOc1cc(CC2CNC(=O)N2)ccc1OC (stereo not given) was tested, and the “activity change, negative = inhibition” value was 7.64%. NC1(C(=O)O)CC1 was tested, and the “activity change, negative = inhibition” value was -4.08%. With CCCCCCCCCC(=O)NC(CN1CCOCC1)[C@H](O)c1ccccc1 (stereo not given in full) the “activity change, negative = inhibition” value was -9.9%. With COC(=O)C(C)(N)Cc1ccc(O)cc1 (stereo not given) the “activity change, negative = inhibition” value was 6.16%. With CCCCCC(O)CCCC(=O)O (stereo not given) the “activity change, negative = inhibition” value was -4.53%. c1ccc(C2CN3CCSC3=N2)cc1 (stereo not given) was tested, and the “activity change, negative = inhibition” value was 1.35%. C=C1C[C@@]23CC[C@H]4[C@@](C)(CCC[C@@]4(C)C(=O)OC4OC(CO)C(O)C(O)C4O)[C@@H]2CC[C@]1(OC1OC(CO)C(O)C(O)C1OC1OC(CO)C(O)C(O)C1O)C3 (stereo not given in full) was tested, and the “activity change, negative = inhibition” value was -1.7%. In the case of NCCS(=O)O, the “activity change, negative = inhibition” value is reported as 6.04%. With NC(N)=NC(N)=Nc1ccccc1 the “activity change, negative = inhibition” value was 1.08%. With CCCc1c(OCCCOc2ccc(OCC(=O)O)cc2)ccc(C(C)=O)c1O the “activity change, negative = inhibition” value was -1.29%. For CSC(N)=NCCC[C@H](N)C(=O)O, the “activity change, negative = inhibition” value was 3.42%. For N[C@@H](Cc1ccc(O)c(I)c1)C(=O)O, the “activity change, negative = inhibition” value was 5.27%. For CCCCS(=N)(=O)CC[C@H](N)C(=O)O (stereo not given in full), the “activity change, negative = inhibition” value was -5.01%. O=S(=O)(c1cccc2c(Cl)cccc12)N1CCCNCC1 was tested, and the “activity change, negative = inhibition” value was 4.01%. CN(CC[C@@H](Oc1ccc(C(F)(F)F)cc1)c1ccccc1)CC(=O)O was tested, and the “activity change, negative = inhibition” value was -4.35%. For Cc1cccc(C)c1OCC(N)C(C)C (stereo not given), the “activity change, negative = inhibition” value was -0.302%. For C/C(=C\c1ccc(C(=O)O)cc1)c1ccc2c(c1)C(C)(C)CCC2(C)C, the “activity change, negative = inhibition” value was -9.68%. In the case of Nc1ncnc2c1c(-c1ccc(Oc3ccccc3)cc1)cn2C1CCCC1, the “activity change, negative = inhibition” value is reported as -8.21%. Nc1nc2c(cnn2CCc2ccccc2)c2nc(-c3ccco3)nn12 was tested, and the “activity change, negative = inhibition” value was 2.38%. For Nc1nc2ccc(Cl)cc2c2nc(-c3ccco3)nn12, the “activity change, negative = inhibition” value was -0.856%. In the case of O=c1ccn([C@@H]2O[C@H](COP(=O)(O)OP(=O)(O)O)[C@@H](O)[C@H]2O)c(=O)[nH]1, the “activity change, negative = inhibition” value is reported as 1.93%. In the case of CCCCC[C@H](CC(=O)NO)C(=O)N[C@H](C(=O)N1CCC[C@H]1CO)C(C)C, the “activity change, negative = inhibition” value is reported as -7.02%. For CSC(=N)N, the “activity change, negative = inhibition” value was 7.96%. In the case of O=C1C2C=CC=CC2=NC(=S)N1CCN1CCC(=C(c2ccc(F)cc2)c2ccc(F)cc2)CC1 (stereo not given), the “activity change, negative = inhibition” value is reported as -2.02%. With Oc1ccc(/C=C/c2ccc(/C=C/c3ccc(O)cc3)c(Br)c2)cc1 the “activity change, negative = inhibition” value was -2.77%. With Clc1nccc2c1ccc1ccccc12 the “activity change, negative = inhibition” value was -3.43%. For COc1cc(C(O)C(=O)O)ccc1O (stereo not given), the “activity change, negative = inhibition” value was 6.54%. With Nn1nnc2ccccc21 the “activity change, negative = inhibition” value was 10%. For CCCC[C@@]1(C2CCCC2)Cc2cc(OCC(=O)O)c(Cl)c(Cl)c2C1=O, the “activity change, negative = inhibition” value was -0.558%. For Cc1nc2c(OCc3ccccc3)cccn2c1CC#N, the “activity change, negative = inhibition” value was 2.26%.
